Experimental data from ChEMBL document CHEMBL1961873, “Compounds: GSK PKIS; Assays: Nanosyn kinase panel” (2012).
Several values for one entry are separate records, joined by “and”; a condition that tells them apart may be missing. Equal entries are not always repeated.

Target: T1, Serine/threonine-protein kinase 4 (Homo sapiens) (UniProt Q13043);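 note: mean inhibition of MST1, part of the GSK PKIS dataset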
T1 sequence (whole entry): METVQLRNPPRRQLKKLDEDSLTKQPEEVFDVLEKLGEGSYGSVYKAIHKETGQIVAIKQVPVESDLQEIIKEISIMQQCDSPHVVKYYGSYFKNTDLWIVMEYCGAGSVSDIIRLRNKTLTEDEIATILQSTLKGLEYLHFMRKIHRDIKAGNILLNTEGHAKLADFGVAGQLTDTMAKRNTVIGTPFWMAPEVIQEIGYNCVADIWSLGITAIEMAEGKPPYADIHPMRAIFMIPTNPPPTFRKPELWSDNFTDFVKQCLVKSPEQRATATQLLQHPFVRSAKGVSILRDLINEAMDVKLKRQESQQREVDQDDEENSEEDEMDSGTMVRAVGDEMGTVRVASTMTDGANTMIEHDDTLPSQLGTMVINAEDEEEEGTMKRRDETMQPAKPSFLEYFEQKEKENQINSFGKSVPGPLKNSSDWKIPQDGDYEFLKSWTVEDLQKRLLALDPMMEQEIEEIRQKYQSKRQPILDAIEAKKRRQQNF
Details: at 1 µM

Compound | inhibition
CNC(=O)c1cncc(/C=C/c2ccccc2C)c1 | 17.2%
CC(C)c1ccc(-c2cc(-c3c[nH]nc3-c3ccccn3)ccn2)cc1 | -0.98%
Fc1cccc(COc2ccc(Nc3ncncc3C#Cc3ccccc3)cc2Cl)c1 | 9.95%
NS(=O)(=O)c1ccc(N/N=C2\C(=O)Nc3cccc(CCc4ccncc4)c32)cc1 | 48.9%
CCn1c(-c2nonc2N)nc2cncc(C(=O)NCCNC)c21 | 6.56%
CS(=O)(=O)CCNCc1ccc(-c2ccc3ncnc(Nc4ccc(OCc5cccc(C(F)(F)F)c5)cc4)c3c2)o1 | 5.83%
Cc1cc(O)cc(C)c1/C=C/c1cncc(C(=O)OC(C)(C)C)c1 | 8.26%
O=C(O[C@H]1CN[C@H](C#Cc2cc3ncnc(Nc4ccc(OCc5cccc(F)c5)c(Cl)c4)c3s2)C1)N1CCOCC1 | 8.15%
c1ccc(-c2n[nH]cc2-c2ccnc(-c3ccc(OCCn4ccnc4)cc3)c2)nc1 | 6.24%
c1cnn2ncc(-c3ccnc(NCCCN4CCOCC4)n3)c2c1 | 1.9%
O=C(O[C@H]1CN[C@H](C#Cc2cc3ncnc(Nc4ccc5c(ccn5Cc5cc(F)ccc5F)c4)c3s2)C1)N1CCOCC1 | 4.43%
O=C(O[C@H]1CN[C@H](C#Cc2cc3ncnc(Nc4ccc5c(cnn5Cc5ccccc5)c4)c3s2)C1)N1CCOCC1 | 4.54%
COc1ccc(Nc2ncc(-c3ccccc3)o2)cc1OC | 4.87%
CC1=C(C(=O)Nc2ccc3[nH]nc(C)c3c2)C(c2ccc(C(F)(F)F)cc2)CC(=O)N1 (configuration not stated) | 7.56%
Cn1c(-c2nonc2N)nc2cnccc21 | 3.75%
CCS(=O)(=O)c1ccc(OC)c(Nc2ncc(-c3cccc(F)c3)o2)c1 | 8.63%

Compound | inhibition
Cc1nnc(-c2cccc(-c3ccc(C(=O)NCC4CC4)cc3)c2)o1 | 9.93%
COc1cc2c(cc1Nc1nc(Nc3cccc(F)c3C(N)=O)c3cc[nH]c3n1)N(C(=O)CN1CCN(C(C)C)CC1)CC2 | 3.77%
COc1cc(N2CCN(C(C)C)CC2)ccc1Nc1nc(Nc2cccc(F)c2C(=O)O)c2cc[nH]c2n1 | 9.21%
NC(=O)c1ccc2c(-c3ccnc(NCCCO)n3)c(-c3ccc(F)cc3)nn2c1 | 5.36%
COc1ccccc1-c1cc(/C=C2\C(=O)Nc3ncc(Br)cc32)cc(Br)c1O | 8.19%
COC(=O)Nc1nc2ccc(Oc3ccc(NC(=O)Nc4cc(C(F)(F)F)ccc4F)cc3)cc2s1 | -1.63%
CN1CCC(C(=O)Nc2n[nH]c3nc(-c4ccc(O)cc4)c(Br)cc23)CC1 | 14.7% and 2.3%
CCOc1ccc2c(-c3ccnc(Nc4cc(OC)cc(C(F)(F)F)c4)n3)cnn2n1 | 1.83%
CC1=C(C(=O)Nc2ccc3[nH]ncc3c2)C(c2ccc(F)cc2)N=C(c2ccc(C(F)(F)F)nc2)N1 (configuration not stated) | 2.27%
Nc1ncnc2occ(-c3ccc(NC(=O)Nc4cc(C(F)(F)F)ccc4F)cc3)c12 | 8.75% and 0.44%
CCS(=O)(=O)c1ccc(OC)c(Nc2ncc(-c3cccc(C(C)=O)c3)o2)c1 | 13.3%
FC(F)(F)CNc1nccc(-c2cnn3ncccc23)n1 | 3.82%
CN(C)CCNC(=O)Nc1ccc(N(C)c2ccnc(Nc3ccc(CS(C)(=O)=O)cc3)n2)cc1 | 11.4%
Nc1nccc(-c2c(-c3ccc(F)cc3)ncn2C2CCNCC2)n1 | -0.43% and 1.1%
CN1CCC(n2cnc(-c3ccc(F)cc3)c2-c2ccnc(NCCO)n2)CC1 | 10.4%

Target: T2, Serine/threonine-protein kinase 3 (Homo sapiens) (UniProt Q13188);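 note: reported value is the mean percent inhibition of MST2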
T2 sequence (whole entry): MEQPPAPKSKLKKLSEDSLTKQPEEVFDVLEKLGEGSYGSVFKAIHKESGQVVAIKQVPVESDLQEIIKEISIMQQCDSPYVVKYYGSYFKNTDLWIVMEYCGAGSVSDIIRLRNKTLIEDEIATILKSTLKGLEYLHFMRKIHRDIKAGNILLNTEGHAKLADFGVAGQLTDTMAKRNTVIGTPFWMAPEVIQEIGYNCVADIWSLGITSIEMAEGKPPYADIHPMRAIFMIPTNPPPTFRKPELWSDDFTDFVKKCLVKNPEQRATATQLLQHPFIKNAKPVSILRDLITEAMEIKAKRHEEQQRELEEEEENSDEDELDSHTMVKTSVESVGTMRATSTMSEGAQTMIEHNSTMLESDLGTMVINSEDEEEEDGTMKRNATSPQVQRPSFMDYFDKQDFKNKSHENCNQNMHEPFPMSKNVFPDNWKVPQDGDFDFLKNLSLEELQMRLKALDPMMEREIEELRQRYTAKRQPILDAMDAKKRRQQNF
Details: at 0.1 µM

Compound | inhibition
CNC(=O)c1cncc(/C=C/c2ccccc2C)c1 | 9.07%
CC(C)c1ccc(-c2cc(-c3c[nH]nc3-c3ccccn3)ccn2)cc1 | 1.18%
Fc1cccc(COc2ccc(Nc3ncncc3C#Cc3ccccc3)cc2Cl)c1 | 6.83%
NS(=O)(=O)c1ccc(N/N=C2\C(=O)Nc3cccc(CCc4ccncc4)c32)cc1 | 20.1%
CCn1c(-c2nonc2N)nc2cncc(C(=O)NCCNC)c21 | 5.96%
CS(=O)(=O)CCNCc1ccc(-c2ccc3ncnc(Nc4ccc(OCc5cccc(C(F)(F)F)c5)cc4)c3c2)o1 | 4.6%
Cc1cc(O)cc(C)c1/C=C/c1cncc(C(=O)OC(C)(C)C)c1 | 2.81%
O=C(O[C@H]1CN[C@H](C#Cc2cc3ncnc(Nc4ccc(OCc5cccc(F)c5)c(Cl)c4)c3s2)C1)N1CCOCC1 | 5.87%
c1ccc(-c2n[nH]cc2-c2ccnc(-c3ccc(OCCn4ccnc4)cc3)c2)nc1 | -0.71%
c1cnn2ncc(-c3ccnc(NCCCN4CCOCC4)n3)c2c1 | 3.76%
O=C(O[C@H]1CN[C@H](C#Cc2cc3ncnc(Nc4ccc5c(ccn5Cc5cc(F)ccc5F)c4)c3s2)C1)N1CCOCC1 | 2.54%
O=C(O[C@H]1CN[C@H](C#Cc2cc3ncnc(Nc4ccc5c(cnn5Cc5ccccc5)c4)c3s2)C1)N1CCOCC1 | 1.56%
COc1ccc(Nc2ncc(-c3ccccc3)o2)cc1OC | -0.13%
CC1=C(C(=O)Nc2ccc3[nH]nc(C)c3c2)C(c2ccc(C(F)(F)F)cc2)CC(=O)N1 (configuration not stated) | 5.03%
Cn1c(-c2nonc2N)nc2cnccc21 | 4.04%
CCS(=O)(=O)c1ccc(OC)c(Nc2ncc(-c3cccc(F)c3)o2)c1 | 5.69%

Compound | inhibition
Cc1nnc(-c2cccc(-c3ccc(C(=O)NCC4CC4)cc3)c2)o1 | 10.6%
COc1cc2c(cc1Nc1nc(Nc3cccc(F)c3C(N)=O)c3cc[nH]c3n1)N(C(=O)CN1CCN(C(C)C)CC1)CC2 | 2.26%
COc1cc(N2CCN(C(C)C)CC2)ccc1Nc1nc(Nc2cccc(F)c2C(=O)O)c2cc[nH]c2n1 | 5.03%
NC(=O)c1ccc2c(-c3ccnc(NCCCO)n3)c(-c3ccc(F)cc3)nn2c1 | 4.28%
COc1ccccc1-c1cc(/C=C2\C(=O)Nc3ncc(Br)cc32)cc(Br)c1O | 7.78%
COC(=O)Nc1nc2ccc(Oc3ccc(NC(=O)Nc4cc(C(F)(F)F)ccc4F)cc3)cc2s1 | -0.86%
CN1CCC(C(=O)Nc2n[nH]c3nc(-c4ccc(O)cc4)c(Br)cc23)CC1 | 6.33% and 2.47%
CCOc1ccc2c(-c3ccnc(Nc4cc(OC)cc(C(F)(F)F)c4)n3)cnn2n1 | -0.19%
CC1=C(C(=O)Nc2ccc3[nH]ncc3c2)C(c2ccc(F)cc2)N=C(c2ccc(C(F)(F)F)nc2)N1 (configuration not stated) | 2.18%
Nc1ncnc2occ(-c3ccc(NC(=O)Nc4cc(C(F)(F)F)ccc4F)cc3)c12 | 4.42% and -3.89%
CCS(=O)(=O)c1ccc(OC)c(Nc2ncc(-c3cccc(C(C)=O)c3)o2)c1 | 7.18%
FC(F)(F)CNc1nccc(-c2cnn3ncccc23)n1 | 6.06%
CN(C)CCNC(=O)Nc1ccc(N(C)c2ccnc(Nc3ccc(CS(C)(=O)=O)cc3)n2)cc1 | 6.63%
Nc1nccc(-c2c(-c3ccc(F)cc3)ncn2C2CCNCC2)n1 | -3.39% and 1.21%
CN1CCC(n2cnc(-c3ccc(F)cc3)c2-c2ccnc(NCCO)n2)CC1 | 7.55%
